Screening results deposited in PubChem BioAssay by National Center for Advancing Translational Sciences (NCATS).
Hits are enriched below; roughly 3.2% of the tested compounds scored in any of these assays.
GLP1R inv ag: inverse agonists of human GLP-1 receptor; P43220; HEK293 GLP-1R CRE-luciferase, luminescence, 24 h; GLP-1R form is constitutively active; AID 624417; Potency, µM (series often up to 38.3 µM), for the others: at the highest dose activity change, negative = inhibition, usual class: inhibitors; 410,000 tested, 1.6% active; further: on the % scale 0 is the no-effect control and ±100 the full control effect; nearly all actives have a fitted effect of over 55% in size
Target sequence (P43220 whole entry, looked up): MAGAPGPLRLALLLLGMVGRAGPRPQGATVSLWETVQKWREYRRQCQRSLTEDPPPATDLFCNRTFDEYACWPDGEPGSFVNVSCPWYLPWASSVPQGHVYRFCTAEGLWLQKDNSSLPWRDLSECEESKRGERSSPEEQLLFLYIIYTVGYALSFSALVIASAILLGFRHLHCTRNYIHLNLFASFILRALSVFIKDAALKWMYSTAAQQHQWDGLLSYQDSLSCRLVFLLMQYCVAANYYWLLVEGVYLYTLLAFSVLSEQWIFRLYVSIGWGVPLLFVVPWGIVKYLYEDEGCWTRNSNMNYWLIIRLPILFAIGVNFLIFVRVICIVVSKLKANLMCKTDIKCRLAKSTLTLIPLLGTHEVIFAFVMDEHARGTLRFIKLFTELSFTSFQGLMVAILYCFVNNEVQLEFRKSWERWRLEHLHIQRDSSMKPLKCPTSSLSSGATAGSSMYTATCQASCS
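Luminescence readout: a drop in cAMP-driven luciferase signal flags inverse agonism at a constitutively active GLP-1R stably expressed in HEK293. Compound exposure lasted 24 hr at 37 deg C, 5% CO2.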
GLP-1R agonist: agonists of human GLP-1 receptor | P43220 | HEK293 GLP-1R CRE-luciferase, luminescence, 4-6 h; cells express a hypersensitive GLP-1R form | Potency, µM (highest dose often 45.6 µM), for the others: at the highest dose activation, usual class: activators | 380,000 tested, 0.007% active | AID 624172; further: % of control where 0% means no effect
ClpP mod: qHTS Assay for Activators of ClpP; AID 651965, 2013; 340,000 tested, 1.9% active; Potency, µM (series often up to 57.5 µM), for the others: at the top dose activity change, negative = active; ATP-dependent Clp protease proteolytic subunit (Bacillus subtilis (strain 168)), P80244; purified B. subtilis ClpP, FRET peptide cleavage, 20 min; active means well fitted falling curve with a large enough effect; inconclusive means small, poorly fitted or top-dose-only effect; inactive means no such curve, though single readings can be large or run the other way; further: the source files actives as falling curves though it sought activators and does not explain the sign; nearly all actives have a fitted effect of over 65% in size
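Purified B. subtilis ClpP, 10 microg/mL final in Tris/HCl pH8 with KCl, BSA, glycerol and Tween-20, cleaved an Abz/nitrotyrosine-quenched decapeptide. Fluorescence (ex 320, em 430) was read at 0 and 20 min at room temperature. Delta was normalized to 5.8 microM ADEP and DMSO/no-enzyme controls.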
GLP1R cytotox: cytotoxicity counter-screen for GLP-1 receptor inverse agonists. 410,000 tested, 0.13% active. AID 624418. Potency, µM (highest dose often 38.3 µM), for inactives: at the highest dose activity change, negative = inhibition, usual class: inhibitors. HEK293 cAMP-luciferase reporter cells, luminescence, 24 h;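 further: loss of luciferase light is scored as toxicity; on the % scale 0 is the no-effect control and ±100 the full control effect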
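Quantitative HTS format, 1536 wells, 200 cells/uL seeded. Compounds: 23 nL, 24 h, 37 °C. Detection: luciferase reagent, luminescence at 12 min RT; decreased signal taken as cytotoxic.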
* = called active by the depositor; i = inactive; ? = inconclusive; · = no result given; [ ] = dose if it differs, or a comment. Unless noted, the call rests on the fitted dose curve; in most records, active means well fitted curve in the direction sought with a large enough effect; inconclusive means small, poorly fitted or top-dose-only effect, or another doubt; inactive means no such curve, though single readings can be large; an effect the other way counts as inactive or inconclusive. Potency means the concentration at half of the fitted maximal effect.

SMILES	GLP1R inv ag	GLP-1R agonist	ClpP mod	GLP1R cytotox
CCc1nn(Cc2cc(C)ccc2C)c(=O)c2cc3cc(C)ccc3n12	4%	·	-4%	-3%
CCOc1ccc(CCNC(=O)Cn2c(-c3cccs3)cc3ccccc32)cc1OCC	9%	·	8.9µM*	13%
COCCN1C=C(C(=O)OC)C(c2ccccc2C(F)(F)F)C(C(=O)OC)=C1	-18%	1%	-6%	361%
CCOC(=O)c1ccccc1NC(=O)CSc1nc2ncccc2o1	4%	·	4%	-5%
c1ccc2c(c1)c1c(c3ccccc32)CN2CCCC2C1 (centres undefined)	?	-18%	20µM*	1%
CN(C)/C=N/c1nc2nccc(-c3cccnc3)n2n1	12%	4%	·	4%
COc1ccc(C2Nc3ccccc3C(=O)N2c2ccc(C)cc2)cc1Cn1nc(C)c([N+](=O)[O-])c1C (centres undefined)	-16%	-2%	-5%	-19%
N=c1n(CCN2CCCCC2)c2ccccc2n1CC(=O)c1cccs1	5.6µM*	2%	·	-25%
Cc1ccc(CNC(=O)CCCc2cn(C)c3ccccc23)cc1	-27%	2%	28µM*	1%
COc1ccc(/C=C/C2=CC(C)(C)NC(=S)N2)cc1OC	?	23%	-5%	?
COc1ccccc1NS(=O)(=O)c1cc(NC(=O)Nc2ccccc2)ccc1N1CCCCC1	?	-17%	25µM*	1%[1.53 µM]
Oc1ccc(N=Nc2ccc3c(c2)OCCO3)c2ncccc12	?	-1%	1%	10µM*
COc1cc(NC(=O)c2cc3cccc(OC)c3o2)cc(C(=O)Nc2cccc(C(F)(F)F)c2)c1	?	-4%	25µM*	-16%
CCCn1cnc2cc(NCc3cccc(OC)c3)ccc21	0%	2%	28µM*	3%
COc1ccc(C(=O)N(c2ccc(C)cc2)S(=O)(=O)c2ccc(C)cc2)cc1	3.2µM*	·	-2%	?
CCc1cc2c(CN3CCN(CC)CC3)cc(=O)oc2cc1O	-4%	-6%	28µM*	i
COc1cc(NC(=O)C(CCS(C)(=O)=O)N2Cc3ccccc3C2=O)cc(OC)c1OC (centres undefined)	-7%	·	-3%	4%
CC1(C)OC[C@@H]2O[C@@]3(C(=O)O)OC(C)(C)O[C@@H]3[C@@H]2O1	·	2%	·	·
CCCSc1nc(C)cc(C)c1S(=O)(=O)c1ccccc1C	8.9µM*	11%	-5%	85%
Clc1ccc(CNC2CCN(Cc3ccccc3)CC2)cc1	-42%	3%	·	-10%
CCCOc1ccc(CN(C(=O)c2cc(=O)c3ccc(C)cc3o2)C2CCS(=O)(=O)C2)cc1 (centres undefined)	27%	·	0%	-15%
Cc1cc(=O)[nH]c(N=N/C(=N/Nc2ccc(O)cc2)c2ccccc2)n1	-23%	-12%	-5%	-23%
Cc1ccc(C(C)C)cc1S(=O)(=O)NC1CC(C)(C)NC(C)(C)C1	8.9µM*	4%	·	-15%
Cc1ccc(-n2ncc3c(NCc4ccccc4)ncnc32)cc1C	-25%	·	?	-27%
Cc1c(C2=CCN(S(=O)(=O)c3ccc(CC(C)C)cc3)CC2)c2ccccc2n1CC(=O)N1CCCC1	-8%	·	-7%	7%
SMILES	GLP1R inv ag	GLP-1R agonist	ClpP mod	GLP1R cytotox
CCOC(=O)N1CCN(C(=O)Nc2ccc3nc(C)c(C)nc3c2)CC1	1%	0%	28µM*	65%
O=C(NCCCc1nc2ccccc2n1Cc1ccc(Cl)cc1)C1CCCCC1	?	·	2%	4%
COc1ccc(CNc2nc3ccccc3c3nc(-c4ccccc4)nn23)cc1	9%	·	28µM*	4%
S=C(Nc1ccc(Nc2ccccc2)cc1)NC1CCCCCC1	5µM*	5%	·	-8%
Cc1cccc(C(C)C)c1NC(=O)CN(C)Cc1cccc(F)c1	?	-5%	-4%	4%
N#Cc1nc(-c2ccco2)oc1NCc1ccc(F)cc1	9%	10%	8.9µM*	-3%
